Experimental data as given in PubChem BioAssay.

Target: Nuclear receptor coactivator 1 (Homo sapiens) (UniProt Q15788)
Assay: NCOA1 GAL4-fusion reporter inhibition – cell-based, luminescence, quadruplicate, confirmation (AID 588820);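 note: 0% = DMSO wells and 100% = gossypol 36 µM treated wells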
Settings: HEK293 GAL4-SRC1 luciferase reporter, at 3.6 µM, hits give high values;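 active = mean inhibition above 46.68%, the untreated control wells mean plus 3 SD; inactive = the rest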

Nuclear receptor coactivator 1 (Homo sapiens), sequence (Q15788 whole entry, looked up, the tested form may be a part): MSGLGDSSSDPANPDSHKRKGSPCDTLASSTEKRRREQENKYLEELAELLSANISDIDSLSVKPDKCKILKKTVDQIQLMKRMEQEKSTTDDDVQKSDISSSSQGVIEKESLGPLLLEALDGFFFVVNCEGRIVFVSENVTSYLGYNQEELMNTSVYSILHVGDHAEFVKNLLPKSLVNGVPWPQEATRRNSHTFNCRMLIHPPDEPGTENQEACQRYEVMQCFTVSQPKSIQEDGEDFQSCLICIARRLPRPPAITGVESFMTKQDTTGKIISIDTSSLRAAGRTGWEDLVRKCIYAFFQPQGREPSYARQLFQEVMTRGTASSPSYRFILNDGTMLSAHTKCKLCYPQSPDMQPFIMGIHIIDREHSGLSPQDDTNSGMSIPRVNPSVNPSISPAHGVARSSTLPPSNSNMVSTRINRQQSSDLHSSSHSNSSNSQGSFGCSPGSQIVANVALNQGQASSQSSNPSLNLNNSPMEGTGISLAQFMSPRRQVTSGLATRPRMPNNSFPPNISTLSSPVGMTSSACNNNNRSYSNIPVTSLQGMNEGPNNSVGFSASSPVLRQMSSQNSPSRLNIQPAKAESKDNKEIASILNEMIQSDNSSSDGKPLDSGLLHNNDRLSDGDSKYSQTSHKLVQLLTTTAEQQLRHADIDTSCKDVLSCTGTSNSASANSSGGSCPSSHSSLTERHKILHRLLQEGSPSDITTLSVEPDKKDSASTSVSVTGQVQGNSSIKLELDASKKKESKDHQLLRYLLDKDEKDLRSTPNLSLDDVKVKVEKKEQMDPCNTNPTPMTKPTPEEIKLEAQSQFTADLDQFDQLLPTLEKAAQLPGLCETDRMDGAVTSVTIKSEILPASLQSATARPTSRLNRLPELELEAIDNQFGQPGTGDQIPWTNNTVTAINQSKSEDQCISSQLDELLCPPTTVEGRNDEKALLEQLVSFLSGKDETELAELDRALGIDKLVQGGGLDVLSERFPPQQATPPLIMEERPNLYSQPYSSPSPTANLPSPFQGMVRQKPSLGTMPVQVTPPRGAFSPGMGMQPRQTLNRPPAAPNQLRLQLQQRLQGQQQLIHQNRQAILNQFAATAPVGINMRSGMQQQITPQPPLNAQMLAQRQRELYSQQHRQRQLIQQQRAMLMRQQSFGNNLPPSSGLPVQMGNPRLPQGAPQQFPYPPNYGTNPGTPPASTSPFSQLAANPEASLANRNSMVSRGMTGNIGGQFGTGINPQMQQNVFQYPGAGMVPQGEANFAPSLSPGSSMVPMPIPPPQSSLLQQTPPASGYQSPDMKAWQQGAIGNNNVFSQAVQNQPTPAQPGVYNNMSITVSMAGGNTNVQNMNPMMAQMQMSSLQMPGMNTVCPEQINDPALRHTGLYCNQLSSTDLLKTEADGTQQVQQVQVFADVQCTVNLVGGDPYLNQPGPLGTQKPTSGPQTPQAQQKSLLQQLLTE

inhibition, inactive:
CCN1CCN(c2ccc(S(=O)(=O)N3CCOCC3)cc2NC(=O)c2cc(Cl)nc3ccccc23)CC1 -18.2%, Cc1cc(C(=O)OCC(=O)N2CC(C)OC(C)C2)c(C)n1-c1ccccc1 (stereo not drawn) -17%, O=C(Nc1cc(Cl)ccc1N1CCOCC1)c1ccco1 1.28%, O=C(Nc1nc(-c2ccccn2)cs1)c1cccc(-n2cnnn2)c1 17.6%, CCOC(=O)C1CCN(S(=O)(=O)c2ccc3c(c2)CC(C)N3C(=O)C2CC2)CC1 (stereo not drawn) -22.1%, CC(=O)NC(c1cccs1)c1cc(F)c2cccnc2c1O (stereo not drawn) 14.3%, CN(CC(=O)Nc1ccc(Cl)c(C(F)(F)F)c1)C(=O)C1CC(=O)N(c2ccc3c(c2)OCCO3)C1 (stereo not drawn) 17.4%, CN(C(=O)COC(=O)c1ccc2[nH]c3c(c2c1)CCCC3)C1CCS(=O)(=O)C1 (stereo not drawn) -0.53%, CCOC(=O)c1c(NC(=O)c2c(-c3ccccc3)noc2C)sc(C)c1-c1ccccc1 39.9%, CCN(CC(=O)Nc1c(F)cccc1F)C(=O)/C=C/c1ccc(S(=O)(=O)N2CCCCCC2)cc1 -10.1%, Cc1ccc(OCCN2CCN(C(=O)CCC(=O)Nc3nnc(CC(C)C)s3)CC2)cc1 2.56%, O=C1NC[C@H](c2ccccc2)OC(=O)[C@@H](Cc2ccc(F)cc2)C/C=C\C[C@H]1CC(=O)N(CCO)Cc1ccccc1 -35%, Cn1c(=O)c2[nH]c(COc3ccc(C(C)(C)C)cc3)nc2n(C)c1=O 29.4%
